Drawing on PubChem BioAssay (EPA / NIEHS), this text covers outcome and AC50 for 40 compounds.

Calls of active or inactive are those of the source. The calls were made as follows: active = hit-call score of the fitted dose curve at least 0.9, where 1 is the maximum; inactive = score below 0.9.

The test can be described thus: ATG_Sox_CIS: Attagene CIS-FACTORIAL HepG2 Assay for human SRY-box transcription factor (SOX) (AID 2282960). As to conditions: HepG2 Attagene cis-factorial SOX reporter, mRNA; actives raise or lower the signal. On the procedure: ATG_CIS is a cell-based, multiplexed-readout assay that uses HepG2, a human liver cell line, with measurements taken at 24 hours after chemical dosing in a 24-well plate.ATG_Sox_CIS is one of 52 assay component(s) measured or calculated from the ATG_CIS assay. It is designed to make measurements of mRNA induction, a form of inducible reporter, as detected with fluorescence intensity signals by Reverse transcription polymerase chain reaction (RT-PCR) and Capillary electrophoresis technology.Data from the assay component ATG_Sox_CIS was analyzed into 1 assay endpoint. This assay endpoint, ATG_Sox_CIS, was analyzed with bidirectional fitting relative to DMSO as the negative control and baseline of activity. Using a type of inducible reporter, measures of mRNA for gain or loss-of-signal activity can be used to understand the reporter gene at the transcription factor-level as they relate to the gene SOX1. Furthermore, this assay endpoint can be referred to as a primary readout, because this assay has produced multiple assay endpoints where this one serves a reporter gene function. To generalize the intended target to other relatable targets, this assay endpoint is annotated to the dna binding intended target family, where the subfamily is HMG box protein.
Human liver HepG2 cells are transiently transfected with multiple reporter transcription units (MRTUs) in 6-well plates using FuGene 6 reagent (Roche; 3 ml FuGene/1 mg DNA). The MRTU constructs are regulated by a cis-regulating element (promoter). […] A major difference between the CIS and TRANS system is that in CIS activities of endogenous TFs are measured, whereas the TRANS assay evaluates changes in activities of exogenous, chimeric NR-Gal4 proteins. […] At the end of 24 hour incubation, total RNA was isolated using TriZol reagent (Invitrogen). The isolated RNA is then reverse-transcribed using oligo(dT) primer and Mo-MLV reverse transcriptase (Invitrogen) with DNAse I (Ambion) treatment for 30 min. The one-tenth of the produced cDNA was amplified by PCR using Taq DNA polymerase (Invitrogen) and two reporter sequence-specific primers. The PCR products were fluorescently labeled by primer extension with 6-arboxyfluorescein (6-FAM) 5'-labeled reporter sequence-specific primer (2 min at 95 C, 20 s at 68 C and 10 min at 72 C) and these products were digested with 5U of HpaI (New England Biolabs) for 2h at 37 C. The fragments were purified using Qiaquick PCR columns (Qiagen), analyzed on an ABI 3130xL genetic analyzer (Applied Biosystems) with peak positions identified by using a set of X-rhodamine (ROX)-labeled MapMarker1000 molecular weight standards (BioVentures). The raw capillary electrophoresis data was processed using Attagraph software (Attagene).
On to `CCCC(C)C(=O)OCC` (stereo not given), for which the call was inactive. On the same count and under the same terms, the result for `CCCCNS(=O)(=O)c1ccc(C)cc1` reads “inactive”; that for `CC(CCC(=O)O)(c1ccc(O)cc1)c1ccc(O)cc1`, “inactive”; that for `CCCCCCCCCC[N+](C)(CCCCCCCCCC)CCC[Si](OC)(OC)OC`, “inactive”. The same measure, in the same setting: with `CC(=O)C(C)C` the entry was “inactive”; with `N#CC1(N)CCCCC1`, “inactive”; with `COC(=O)c1ccc(C(=O)OC)c(C(=O)OC)c1`, “inactive”. The same measure, in the same setting: with `C=CCCCCCCCCO` the entry was “inactive”. Regarding `CC(C)CC(=O)OCc1ccccc1`, the result was inactive.

As to `O=C(Oc1ccccc1)c1ccccc1C(=O)Oc1ccccc1`, the result was inactive. The same measure, in the same setting: with `N#Cc1ccc(C(c2ccc(C#N)cc2)n2cncn2)cc1` the entry was “inactive”; with `Cc1c(C(=O)c2c[nH]n(C)c2=O)ccc(S(C)(=O)=O)c1C1=NOCC1`, “inactive”. `CCCCCC(=O)OCC`: the result was inactive.

As to `CO[Si](C)(C)OC`, the compound was called inactive. Turning to `CC(CC(C)C)=NO`, the call was inactive. On the same count and under the same terms, with `C1CCSC1` the entry was “inactive”. By AC50 is commonly meant the concentration giving half of the maximal activity seen. As for `CC(C)c1cc(C(C)C)cc(C(C)C)c1`, the AC50 was 159 µM (active).

Consider `C=CC(=O)NCOCCCC`, for which the call was inactive. On the same count and under the same terms, the result for `CC(C)(O)Cc1ccccc1` reads “inactive”; that for `C=C(C)C(=O)OCCOC(=O)C(=C)C`, “inactive”. Same read-out and setting: the result for `Cc1cc(=O)[nH]c(=O)[nH]1` reads “inactive”; that for `O=C(O)/C=C/c1ccccc1`, “inactive”.

For the compound `CCCCCCCCCCCC(=O)N(C)CC(=O)O`, the compound was called inactive.

Regarding `COc1cc(C)ccc1O`, the compound was classed as inactive. The same measure, in the same setting: the result for `CC(C)(CO)COC(=O)C(C)(C)CO` reads “inactive”; that for `CC(=O)CCC1=C(C)CCCC1(C)C`, “inactive”; that for `[Cl][Eu]([Cl])[Cl]`, “inactive”. On the same count and under the same terms, with `O=C(O)C(F)(F)C(F)(F)C(F)(F)C(F)(F)C(=O)O` the entry was “inactive”; with `NNS(=O)(=O)c1ccc(Oc2ccc(S(=O)(=O)NN)cc2)cc1`, “inactive”; with `Nc1ccnc(=O)[nH]1`, “inactive”.

With `CCCCCCCCCCCCCc1ccccc1`, the call was inactive. Consider `CC(=O)OCCc1ccccc1`, for which the outcome was inactive. Take `O=C(OCc1ccccc1)c1ccc(O)cc1`: the AC50 is 100 µM (active).

As for `C=C(C)C(=O)OCC(O)COc1ccc(C(C)(C)c2ccc(OCC(O)COC(=O)C(=C)C)cc2)cc1` (stereo not given), the AC50 is 65 µM (active).

`COc1ccc(-c2coc3cc(O)cc(O)c3c2=O)cc1`: the call was inactive. On the same count and under the same terms, with `CCOC(=O)C1=NN(c2ccc(Cl)cc2Cl)C(C)(C(=O)OCC)C1` (stereo not given) the entry was “inactive”; with `Cc1ccc([N+](=O)[O-])cc1N`, “inactive”. On the same count and under the same terms, with `O=C(O)C1CCC(C(=O)O)CC1` (stereo not given) the entry was “inactive”; with `CCN1CCCC1=O`, “inactive”.

For `CCCCC(=O)O`, the call was inactive.
